Assay results taken from PubChem BioAssay (NCI).
Compounds without any hit were thinned out: in the full panel of roughly 79,000, 15% have a hit. Activity calls are given as the source filed them. Rule as the data show it: active = growth inhibition above about 70%; inactive = the rest.

Tests used:
[1] = NCI Yeast Anticancer Drug Screen. Data for the rad52 strain (AID 147);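 also: 0% = growth of vehicle-treated control cultures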; conditions: S. cerevisiae rad52 mutant growth inhibition, stronger effect = higher value
Summary of the method: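 Vehicle-treated cultures served as the reference for growth inhibition of compound-exposed yeast bearing a DNA repair mutation.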

[2] = NCI Yeast Anticancer Drug Screen. Data for the wt1 strain (AID 149);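 also: 0% = growth of vehicle-treated wt1 cultures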; conditions: S. cerevisiae wt1 strain (SPY 50644) growth inhibition, stronger effect = higher value
Summary of the method: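 Measured: growth of wt1 yeast under compound versus vehicle treatment, reported as inhibition.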

[3] = NCI Yeast Anticancer Drug Screen. Data for the rad50EPP+ strain (AID 151);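 also: 0% = growth of vehicle-treated control cultures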; conditions: S. cerevisiae rad50 mutant strain, stronger effect = higher value
Summary of the method: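 In this screen, rad50EPP+ yeast were exposed to compounds. Growth inhibition was scored against vehicle-treated controls.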

[4] = NCI Yeast Anticancer Drug Screen. Data for the mgt1 strain (AID 153); conditions: S. cerevisiae mgt1 mutant growth inhibition, stronger effect = higher value
Summary of the method: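 mgt1 strain exposed; growth vs vehicle control recorded as inhibition.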

[5] = NCI Yeast Anticancer Drug Screen. Data for the rad50 strain (AID 155);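 also: 0% = growth of vehicle-only cultures of the same strain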; conditions: S. cerevisiae rad50 strain growth inhibition, stronger effect = higher value
Summary of the method: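 Growth of the mutant yeast was measured after compound exposure and referenced to vehicle-treated cultures.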

[6] = NCI Yeast Anticancer Drug Screen. Data for the mec2-1 strain (AID 157); conditions: S. cerevisiae mec2-1 strain, stronger effect = higher value
Summary of the method: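 Vehicle-treated cultures served as reference for growth inhibition of compound-exposed mec2-1 yeast.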

[7] = NCI Yeast Anticancer Drug Screen. Data for the rad14 strain (AID 159);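 also: 0% = growth of vehicle-treated control cultures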; conditions: S. cerevisiae rad14 strain growth inhibition, stronger effect = higher value
Summary of the method: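 Here, inhibition of yeast growth was measured after compound exposure, using a strain with a genetic defect in DNA damage repair and vehicle-treated cultures as the reference.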

[8] = NCI Yeast Anticancer Drug Screen. Data for the sgs1 mgt1 strain (AID 161);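 also: 0% = growth of cultures given vehicle only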; conditions: S. cerevisiae sgs1 mgt1 strain, stronger effect = higher value
Summary of the method: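 Mutant yeast exposed to compound; growth scored against vehicle-only wells.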

[9] = NCI Yeast Anticancer Drug Screen. Data for the CLN2oe strain (AID 163);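 also: 0% = growth of vehicle-only control cultures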; conditions: S. cerevisiae CLN2oe strain, stronger effect = higher value
Summary of the method: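 Inhibition relative to vehicle-treated yeast is reported. Cells: strain with genetic alteration in cell-cycle control, grown with compound.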

[10] = NCI Yeast Anticancer Drug Screen. Data for the cln2 rad14 strain (AID 165);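 also: 0% = growth equal to vehicle treated cultures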; conditions: S. cerevisiae cln2 rad14 strain, stronger effect = higher value
Summary of the method: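 Each compound was tested on cln2 rad14 yeast. Inhibition of growth was calculated against vehicle-exposed controls.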

[11] = NCI Yeast Anticancer Drug Screen. Data for the bub3 strain (AID 167); conditions: S. cerevisiae bub3 mutant strain, stronger effect = higher value
Summary of the method: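 Whole-cell yeast assay. The mutant strain was incubated with compounds, and growth inhibition was determined by comparison with vehicle-treated cells.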

[12] = NCI Yeast Anticancer Drug Screen. Data for the wt2 strain (AID 169);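 also: 0% = growth of vehicle-treated yeast cultures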; conditions: S. cerevisiae wt2 strain growth inhibition, stronger effect = higher value
Summary of the method: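 Inhibition of yeast growth was determined after compound treatment, normalised to controls receiving only vehicle.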

[13] = NCI Yeast Anticancer Drug Screen. Data for the mlh1 strain (AID 171);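 also: 0% = growth of vehicle-treated control cultures of the same strain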; conditions: S. cerevisiae mlh1 strain growth inhibition, stronger effect = higher value
Summary of the method: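 Vehicle-normalised growth inhibition of a repair- or checkpoint-altered yeast strain following compound treatment.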

[14] = NCI Yeast Anticancer Drug Screen. Data for the sgs1 strain (AID 173);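 also: 0% = growth of vehicle-only control cultures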; conditions: S. cerevisiae sgs1 mutant, stronger effect = higher value
Summary of the method: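 Screen format: yeast with repair or checkpoint alterations, compound exposure, growth read relative to vehicle.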

[15] = NCI Yeast Anticancer Drug Screen. Data for the mlh1 rad18 strain (AID 175); conditions: S. cerevisiae mlh1 rad18 strain growth inhibition, stronger effect = higher value
Summary of the method: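 Vehicle-treated cultures served as the reference for growth inhibition in a yeast strain carrying DNA damage repair alterations exposed to each compound.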

[16] = at 5.0 µM (retest, dose inferred, filed as 0.5)
[17] = at 50.0 µM (retest, dose inferred, filed as 5.0)

Measured: growth inhibition

NC(=O)C(=O)NNc1ccccc1
active: [1]; at 33.0 µM 85% | [1]; at 100.0 µM 98% | [2]; at 100.0 µM 94% | [3]; at 33.0 µM 85% | [3]; at 100.0 µM 96% | [4]; at 33.0 µM 76% | [4]; at 100.0 µM 97% | [5]; at 33.0 µM 75% | [5]; at 50.0 µM 95.5% | [5]; at 100.0 µM 97% | [6]; at 33.0 µM 81% | [6]; at 50.0 µM 83.8% | [6]; at 100.0 µM 97% | [7]; at 100.0 µM 98% | [8]; [17] 78% | [8]; at 50.0 µM 90.5% | [9]; at 100.0 µM 96% | [10]; at 50.0 µM 80.8% | [11]; at 33.0 µM 95% | [11]; at 50.0 µM 92.2% | [11]; at 100.0 µM 97% | [12]; at 100.0 µM 97% | [13]; at 33.0 µM 75% | [13]; at 100.0 µM 98% | [14]; at 33.0 µM 92% | [14]; at 100.0 µM 98% | [15]; [17] 89% | [15]; at 50.0 µM 82.7%
inactive: [1]; at 1.2 µM 4% | [1]; at 3.7 µM 12% | [1]; at 11.0 µM 39% | [2]; at 1.2 µM 3% | [2]; at 3.7 µM 13% | [2]; at 11.0 µM 45% | [2]; at 33.0 µM 57% | [3]; at 1.2 µM 9% | [3]; at 3.7 µM 29% | [3]; at 11.0 µM 60% | [4]; at 1.2 µM 5% | [4]; at 3.7 µM 10% | [4]; at 11.0 µM 28% | [5]; at 1.2 µM 1% | [5]; at 3.7 µM 6% | [5]; [16] 9% | [5]; at 11.0 µM 31% | [5]; [17] 49% | [6]; at 1.2 µM 0% | [6]; at 3.7 µM 6% | [6]; [16] -1% | [6]; at 11.0 µM 48% | [6]; [17] 4% | [7]; at 1.2 µM 1% | [7]; at 3.7 µM 0% | [7]; at 11.0 µM 13% | [7]; at 33.0 µM 66% | [8]; [16] 8% | [9]; at 1.2 µM -3% | [9]; at 3.7 µM 4% | [9]; at 11.0 µM 41% | [9]; at 33.0 µM 67% | [10]; [16] 9% | [10]; [17] 32% | [11]; at 1.2 µM -3% | [11]; at 3.7 µM 6% | [11]; [16] 27% | [11]; at 11.0 µM 64% | [11]; [17] 66% | [12]; at 1.2 µM 3% | [12]; at 3.7 µM 13% | [12]; at 11.0 µM 34% | [12]; at 33.0 µM 60% | [13]; at 1.2 µM 3% | [13]; at 3.7 µM 5% | [13]; at 11.0 µM 31% | [14]; at 1.2 µM 3% | [14]; at 3.7 µM 14% | [14]; at 11.0 µM 59% | [15]; [16] 45%
